# ± gives the standard deviation of the averaged measurements.
# Columns and labels:
# HCI03 = cells of an ER-positive luminal breast cancer xenograft; test: cell viability (% of vehicle); higher = less cytotoxic; conditions: 10 µM; 72 h
# HCI09 = cells of a triple-negative luminal androgen receptor type breast cancer xenograft; test: as above; conditions: 10 µM; 72 h
# HCI13 = cells of an ER-positive luminal breast cancer xenograft; test: as above; conditions: 10 µM; 72 h
# WHIM2 = cells of a triple-negative basal-like breast cancer xenograft; test: as above; conditions: 10 µM; 72 h
# HCI01 [1] = cells of a triple-negative basal-like breast cancer xenograft; test: as above; conditions: 10 µM; 72 h
# HCI11 = cells of an ER-positive luminal breast cancer xenograft; test: as above; conditions: 10 µM; 72 h
# UCD52 [2] = cells of a triple-negative basal-like breast cancer xenograft; test: as above; conditions: 10 µM; 72 h
# WHIM30 = cells of a triple-negative basal-like breast cancer xenograft; test: as above; conditions: 10 µM; 72 h
# HCI16 = cells of a triple-negative basal-like breast cancer xenograft; test: as above; conditions: 10 µM; 72 h
# HCI01 [3] = test: cell viability of combination (% of vehicle); higher = less cytotoxic; conditions: 1 µM; 72 h; partner dose: 10 nM
# Method: (§1)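 PDX cells were treated for 72 h with each drug at 1 µM plus carfilzomib (10 nM; 100 nM for WHIM2). Luciferase viability is expressed as percent of vehicle.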
# UCD52 [4] = test: as above; conditions: 1 µM; 72 h; partner dose: 10 nM
# Method: as §1
smiles,measurement,setting,value
CC12CCC(=O)C=C1C1CC1C1C2CCC2(C)C1C1CC1C21CCC(=O)O1 (stereo unspecified) [Drospirenone],cell viability,HCI03,150
same,cell viability,HCI09,178 ± 190
same,cell viability,HCI13,84.8 ± 24
same,cell viability,WHIM2,39.5 ± 12
CCCCOc1ccc(CC(=O)NO)cc1 [Bufexamac],cell viability,HCI01 [1],182.8 ± 1.2
same,cell viability,HCI09,140 ± 6.6
same,cell viability,HCI11,173
same,cell viability,HCI13,141 ± 35
same,cell viability,UCD52 [2],148 ± 29
same,cell viability,WHIM2,112 ± 2.7
same,cell viability,WHIM30,102 ± 3.6
COC1=CC(=O)C[C@@H](C)[C@]12Oc1c(Cl)c(OC)cc(OC)c1C2=O [Griseofulvin],cell viability,HCI01 [1],127 ± 7.9
same,cell viability,HCI09,141 ± 30
same,cell viability,HCI11,98.7
same,cell viability,HCI13,128 ± 5.8
same,cell viability,HCI16,128
same,cell viability,UCD52 [2],136 ± 24
same,cell viability,WHIM2,121 ± 36
same,cell viability,WHIM30,190 ± 15
Cl.Nc1ccc(N=Nc2ccccc2)c(N)n1 [Phenazopyridine HCl],cell viability,HCI01 [1],196 ± 12
same,cell viability,HCI11,136
same,cell viability,HCI16,200
same,cell viability,WHIM2,191 ± 47
C[C@@H]1C\C=C/C=C\C=C/C=C\[C@H](O[C@@H]2O[C@H](C)[C@@H](O)[C@H](N)[C@@H]2O)C[C@@H]2O[C@](O)(C[C@@H](O)C[C@H]3O[C@@H]3/C=C\C(=O)O1)C[C@H](O)[C@H]2C(=O)O [Natamycin],cell viability,HCI03,137
same,cell viability,HCI09,121 ± 19
same,cell viability,HCI11,146
same,cell viability,HCI13,144.5 ± 1.4
same,cell viability,UCD52 [2],156 ± 48
same,cell viability,WHIM2,103 ± 9.2
same,cell viability,WHIM30,199 ± 34
"CN1CCN(c2ccc3c(c2)NC(=C2C(=O)N=c4cccc(F)c4=C2N)N3)CC1 [Dovitinib (TKI-258, CHIR-258)]",cell viability,HCI01 [1],92.5 ± 18
same,cell viability,HCI09,49.8 ± 24
same,cell viability,HCI11,79
same,cell viability,UCD52 [2],125 ± 32
same,cell viability,WHIM2,69.8 ± 20
same,cell viability,WHIM30,104 ± 1.8
CCn1cc(C(=O)O)c(=O)c2cnc(N3CCCC3)nc21 [Piromidic Acid],cell viability,HCI01 [1],151 ± 52
same,cell viability,HCI09,132 ± 5
same,cell viability,HCI11,110
same,cell viability,HCI13,171 ± 27
same,cell viability,HCI16,125
same,cell viability,UCD52 [2],145 ± 4.4
CCN(CC)CCOc1ccc(C(=C(Cl)c2ccccc2)c2ccccc2)cc1.O=C(O)CC(O)(CC(=O)O)C(=O)O [Clomiphene citrate],cell viability,HCI03,51.5
same,cell viability,HCI09,34.9 ± 3.9
same,cell viability,HCI11,95.8
same,cell viability,HCI13,39.3 ± 1.4
same,cell viability,HCI16,134
same,cell viability,UCD52 [2],62.5 ± 0.63
same,cell viability,WHIM2,35.1 ± 12
same,cell viability,WHIM30,146 ± 15
CC(C)Cc1ccc(C(C)C(=O)O)cc1.NCCCCC(N)C(=O)O (stereo unspecified) [Ibuprofen Lysine],cell viability,HCI03,130
same,cell viability,HCI09,106 ± 12
same,cell viability,HCI11,138
same,cell viability,HCI13,131 ± 6.2
same,cell viability,HCI16,162
same,cell viability,UCD52 [2],132 ± 29
same,cell viability,WHIM2,84.8 ± 3.6
same,cell viability,WHIM30,170 ± 23
"CCC(CO)Nc1nc(NCc2ccccc2)c2ncn(C(C)C)c2n1 (stereo unspecified) [Roscovitine (Seliciclib,CYC202)]",cell viability,HCI01 [1],80.4 ± 47
same,cell viability,HCI09,55.1 ± 22
same,cell viability,HCI11,176
same,cell viability,HCI13,77.4 ± 2.6
same,cell viability,HCI16,138
same,cell viability,UCD52 [2],145 ± 25
same,cell viability,WHIM2,90.4 ± 1.3
same,cell viability,WHIM30,123 ± 4.2
CC[C@]1(O)C[C@H]2CN(CCc3c([nH]c4ccccc34)[C@@](C(=O)OC)(c3cc4c(cc3OC)N(C=O)[C@H]3[C@@](O)(C(=O)OC)C(OC(C)=O)[C@]5(CC)C=CCN6CC[C@]43C65)C2)C1.O=S(=O)(O)O (stereo partly specified) [Vincristine],cell viability,HCI03,111
same,cell viability,HCI09,91.3 ± 26
same,cell viability,HCI11,112
same,cell viability,HCI13,42.2 ± 2.8
same,cell viability,HCI16,200
same,cell viability,UCD52 [2],85.1 ± 13
same,cell viability,WHIM2,90.5 ± 12
same,cell viability,WHIM30,153 ± 16
Cc1nnc(C(C)C)n1C1CC2CCC(C1)N2CCC(NC(=O)C1CCC(F)(F)CC1)c1ccccc1 (stereo unspecified) [Maraviroc],cell viability,HCI01 [1],110 ± 12
same,cell viability,HCI09,95.9 ± 3.6
same,cell viability,HCI11,129
same,cell viability,HCI13,73.7 ± 15
same,cell viability,HCI16,163
same,cell viability,UCD52 [2],88.8 ± 1.3
same,cell viability,WHIM2,91.4 ± 26
same,cell viability,WHIM30,123 ± 18
O=C(CCCCCCNC(=O)c1cnc(N(c2ccccc2)c2ccccc2)nc1)NO [Rocilinostat (ACY-1215)],cell viability,HCI03,108
same,cell viability,HCI09,45.1 ± 28
same,cell viability,HCI13,49.3 ± 7.8
same,cell viability,WHIM2,51.2 ± 8.8
"CC=C1NC(=O)C2CSSCCC=CC(CC(=O)NC(C(C)C)C(=O)N2)OC(=O)C(C(C)C)NC1=O (stereo unspecified) [Romidepsin (FK228, depsipeptide)]",cell viability,HCI03,177
same,cell viability,HCI09,77.5 ± 29
same,cell viability,HCI13,66.1 ± 6.7
same,cell viability,WHIM2,34.4 ± 4.2
COC(=O)c1ccc2c(c1)NC(=O)C2=C(Nc1ccc(N(C)C(=O)CN2CCN(C)CC2)cc1)c1ccccc1 [Nintedanib (BIBF 1120)] + CC(C)C[C@H](NC(=O)[C@H](CCc1ccccc1)NC(=O)CN1CCOCC1)C(=O)N[C@@H](Cc1ccccc1)C(=O)N[C@@H](CC(C)C)C(=O)[C@@]1(C)CO1 [Carfilzomib],cell viability of combination,HCI01 [3],76.4
same,cell viability of combination,UCD52 [4],37.5
Nc1nc2ccc(OC(F)(F)F)cc2s1 [Riluzole],cell viability,HCI03,158
same,cell viability,HCI11,162
same,cell viability,HCI13,161 ± 27
same,cell viability,HCI16,139
same,cell viability,UCD52 [2],175 ± 15
same,cell viability,WHIM2,145 ± 7.3
CNC1CCC(c2ccc(Cl)c(Cl)c2)c2ccccc21.Cl (stereo unspecified) [Sertraline HCl] + CC(C)C[C@H](NC(=O)[C@H](CCc1ccccc1)NC(=O)CN1CCOCC1)C(=O)N[C@@H](Cc1ccccc1)C(=O)N[C@@H](CC(C)C)C(=O)[C@@]1(C)CO1 [Carfilzomib],cell viability of combination,HCI01 [3],72.1
same,cell viability of combination,UCD52 [4],61.1
O=c1c(-c2ccc(O)cc2)coc2cc(O)cc(O)c12 [Genistein],cell viability,HCI03,160
same,cell viability,HCI11,129
same,cell viability,HCI16,183
same,cell viability,UCD52 [2],189 ± 34
same,cell viability,WHIM2,121 ± 5.2
Cc1oncc1C(=O)Nc1ccc(C(F)(F)F)cc1 [Leflunomide],cell viability,HCI11,194
Cc1nc(-c2ccc(OCC(C)C)c(C#N)c2)sc1C(=O)O [Febuxostat],cell viability,HCI16,191
CN(C)CC=CC(=O)Nc1cc2c(Nc3ccc(F)c(Cl)c3)ncnc2cc1OC1CCOC1 (stereo unspecified) [Afatinib (BIBW2992)] + CC(C)C[C@H](NC(=O)[C@H](CCc1ccccc1)NC(=O)CN1CCOCC1)C(=O)N[C@@H](Cc1ccccc1)C(=O)N[C@@H](CC(C)C)C(=O)[C@@]1(C)CO1 [Carfilzomib],cell viability of combination,HCI01 [3],63.1
same,cell viability of combination,UCD52 [4],26.2
CC(C)C[C@H](NC(=O)[C@H](Cc1ccccc1)NC(=O)c1cnccn1)B(O)O [Bortezomib] + CC(C)C[C@H](NC(=O)[C@H](CCc1ccccc1)NC(=O)CN1CCOCC1)C(=O)N[C@@H](Cc1ccccc1)C(=O)N[C@@H](CC(C)C)C(=O)[C@@]1(C)CO1 [Carfilzomib],cell viability of combination,HCI01 [3],28.8
same,cell viability of combination,UCD52 [4],15.5
COc1cccc2c1C(=O)c1c(O)c3c(c(O)c1C2=O)CC(O)(C(=O)CO)CC3OC1CC(N)C(O)C(C)O1.Cl (stereo unspecified) [Epirubicin HCl] + CC(C)C[C@H](NC(=O)[C@H](CCc1ccccc1)NC(=O)CN1CCOCC1)C(=O)N[C@@H](Cc1ccccc1)C(=O)N[C@@H](CC(C)C)C(=O)[C@@]1(C)CO1 [Carfilzomib],cell viability of combination,HCI01 [3],73.9
same,cell viability of combination,UCD52 [4],21
Cn1nnc(-c2ccc(-c3ccc(N4CC(CO)OC4=O)cc3F)cn2)n1 (stereo unspecified) [Tedizolid],cell viability,HCI11,107
same,cell viability,HCI16,170
same,cell viability,WHIM2,157 ± 57
O=C(O)CO.[NH2-].[NH2-].[Pt+2] [Nedaplatin] + CC(C)C[C@H](NC(=O)[C@H](CCc1ccccc1)NC(=O)CN1CCOCC1)C(=O)N[C@@H](Cc1ccccc1)C(=O)N[C@@H](CC(C)C)C(=O)[C@@]1(C)CO1 [Carfilzomib],cell viability of combination,HCI01 [3],71.6
same,cell viability of combination,UCD52 [4],68.8
Cc1ccc(-n2[nH]c(C)c(NN=C3C=CC=C(c4cccc(C(=O)O)c4)C3=O)c2=O)cc1C [Eltrombopag] + CC(C)C[C@H](NC(=O)[C@H](CCc1ccccc1)NC(=O)CN1CCOCC1)C(=O)N[C@@H](Cc1ccccc1)C(=O)N[C@@H](CC(C)C)C(=O)[C@@]1(C)CO1 [Carfilzomib],cell viability of combination,HCI01 [3],74.8
same,cell viability of combination,UCD52 [4],58.8
C=C1C(=CC=C2CCCC3(C)C2CCC3C(C)CCCC(C)(C)O)CC(O)CC1O (stereo unspecified) [Calcitriol] + CC(C)C[C@H](NC(=O)[C@H](CCc1ccccc1)NC(=O)CN1CCOCC1)C(=O)N[C@@H](Cc1ccccc1)C(=O)N[C@@H](CC(C)C)C(=O)[C@@]1(C)CO1 [Carfilzomib],cell viability of combination,HCI01 [3],53.8
same,cell viability of combination,UCD52 [4],38.4
CC(C)(C)c1ccc(C(=O)CCCN2CCC(OC(c3ccccc3)c3ccccc3)CC2)cc1 [Ebastine] + CC(C)C[C@H](NC(=O)[C@H](CCc1ccccc1)NC(=O)CN1CCOCC1)C(=O)N[C@@H](Cc1ccccc1)C(=O)N[C@@H](CC(C)C)C(=O)[C@@]1(C)CO1 [Carfilzomib],cell viability of combination,HCI01 [3],74
same,cell viability of combination,UCD52 [4],59.8
COc1cccc2c1C(=O)c1c(O)c3c(c(O)c1C2=O)CC(O)(C(=O)CO)CC3OC1CC(N)C(O)C(C)O1.Cl (stereo unspecified) [Doxorubicin (Adriamycin) HCl] + CC(C)C[C@H](NC(=O)[C@H](CCc1ccccc1)NC(=O)CN1CCOCC1)C(=O)N[C@@H](Cc1ccccc1)C(=O)N[C@@H](CC(C)C)C(=O)[C@@]1(C)CO1 [Carfilzomib],cell viability of combination,HCI01 [3],60.9
same,cell viability of combination,UCD52 [4],30.2
Oc1ccc(C=Cc2cc(O)cc(O)c2)cc1 [Resveratrol],cell viability,HCI09,196 ± 110
same,cell viability,HCI16,174
same,cell viability,WHIM2,191 ± 54
CC(C=CC1=C(C)CCCC1(C)C)=CC=CC(C)=CC(=O)O [Tretinoin (Aberela)],cell viability,HCI03,143
same,cell viability,HCI11,149
same,cell viability,HCI13,146 ± 12
same,cell viability,HCI16,175
same,cell viability,WHIM2,58.5 ± 19
Nc1ccn(C2OC(CO)C(O)C2O)c(=O)n1 (stereo unspecified) [Cytarabine] + CC(C)C[C@H](NC(=O)[C@H](CCc1ccccc1)NC(=O)CN1CCOCC1)C(=O)N[C@@H](Cc1ccccc1)C(=O)N[C@@H](CC(C)C)C(=O)[C@@]1(C)CO1 [Carfilzomib],cell viability of combination,HCI01 [3],57.8
same,cell viability of combination,UCD52 [4],68.3

# Reference: the supplement of paper PMC6992640
